In article PMC5540273 (PLoS ONE, 2017):

Tests used:
Conditions in all cases: concentration: 1 μM, replicates: in singlicate; n = 1
PRKX = test system: PRKX
PRP4 = test system: PRP4
PYK2 = test system: T1, PYK2
T1 construct: gene PTK2B

QSK = test system: QSK
RAF1 = test system: RAF1
RET = test system: RET
RIOK1 = test system: RIOK1
RIOK2 = test system: RIOK2
RIOK3 = test system: RIOK3
RIPK1 = test system: RIPK1
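Also: KINOMEscan kinase panel screen.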

COc1cc2ncn(-c3cc(OCc4ccc(S(C)(=O)=O)cc4)c(C(N)=O)s3)c2cc1OC [GW869979]
%Inh (PRKX): 0% | %Inh (PRP4): 0% | %Inh (PYK2): 0% | %Inh (QSK): 27% | %Inh (RAF1): 0% | %Inh (RET): 26% | %Inh (RIOK1): 0% | %Inh (RIOK2): 8% | %Inh (RIOK3): 0% | %Inh (RIPK1): 18%

CCc1nc(-c2cccc(C)c2)c(-c2ccncc2)s1
%Inh (PRKX): 0% | %Inh (PRP4): 26% | %Inh (PYK2): 0% | %Inh (QSK): 0% | %Inh (RAF1): 22% | %Inh (RET): 0% | %Inh (RIOK1): 12% | %Inh (RIOK2): 8% | %Inh (RIOK3): 12% | %Inh (RIPK1): 0%

Cc1nc(N(C)[C@H]2CN(C(=O)CC#N)CC[C@H]2C)c2cc[nH]c2n1
%Inh (PRKX): 4% | %Inh (PRP4): 0% | %Inh (PYK2): 0% | %Inh (QSK): 0% | %Inh (RAF1): 0% | %Inh (RET): 5% | %Inh (RIOK1): 0% | %Inh (RIOK2): 2% | %Inh (RIOK3): 8% | %Inh (RIPK1): 11%

CCC(=O)c1c(-c2ccccc2)c2cc(Cl)ccc2c(=O)n1Cc1cc(S(C)(=O)=O)n(CC(N)=O)n1
%Inh (PRKX): 0% | %Inh (PRP4): 38% | %Inh (PYK2): 0% | %Inh (QSK): 0% | %Inh (RAF1): 11% | %Inh (RET): 1% | %Inh (RIOK1): 1% | %Inh (RIOK2): 0% | %Inh (RIOK3): 0% | %Inh (RIPK1): 0%
